ERG-DNA inh – inhibitors of human ERG Ets domain-DNA interaction; P11308; fluorescence polarization, His-ERG Ets domain / labelled DNA; Potency, µM (highest dose often 76.9 µM), for inactives: at the top dose FP activity, negative = inhibition, usual class: inhibitors; 370,000 compounds, 0.028% hits; AID 624246; active = well fitted inhibition curve with a large enough effect in the polarisation, with a control signal flat; inconclusive = small, poorly fitted or top-dose-only effect, or effect the other way, or a change in a side signal; inactive = no such curve, though single readings can be large or run the other way; the % refers to the polarisation;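 note: polarization taken with two DNA probes labelled with fluorescein and Texas red; potency is the fitted concentration of half-maximal effect; % of control where 0% means no effect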
Target sequence (P11308 whole entry, looked up, the tested form may be a part): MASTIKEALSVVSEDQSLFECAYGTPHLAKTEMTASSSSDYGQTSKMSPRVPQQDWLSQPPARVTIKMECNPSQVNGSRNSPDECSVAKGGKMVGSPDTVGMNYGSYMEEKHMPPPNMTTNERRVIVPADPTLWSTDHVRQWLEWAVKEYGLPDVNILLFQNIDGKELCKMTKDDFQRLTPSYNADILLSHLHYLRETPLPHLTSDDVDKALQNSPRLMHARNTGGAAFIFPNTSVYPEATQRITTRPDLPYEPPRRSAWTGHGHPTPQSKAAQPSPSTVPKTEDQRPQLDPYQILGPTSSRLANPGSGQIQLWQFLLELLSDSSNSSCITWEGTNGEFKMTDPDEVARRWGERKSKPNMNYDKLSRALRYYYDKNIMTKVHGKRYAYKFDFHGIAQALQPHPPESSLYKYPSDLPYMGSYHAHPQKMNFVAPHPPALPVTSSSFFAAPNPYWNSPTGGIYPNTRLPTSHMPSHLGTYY
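His-tagged ERG Ets domain (1 uM in the protein solution; 300mM KCl, 50mM Tris-HCl, 1mM EDTA, 1mM DTT, pH 7.5) received compound, then a probe mix of 5 nM fluorescein-DNA and 100nM Texas-615-DNA. Fluorescence polarization was read for both dyes.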
VP16 counter – counter-screen for ROR gamma inhibitors: Gal4-VP16 reporter; Drosophila S2 Gal4-VP16 UAS-luciferase, luminescence, 20 h; Potency, µM (titrated, usually from 53.6 µM), for inactives: top-dose activity, negative = inhibition, most hits filed as inhibitors; 310,000 compounds, 3.5% hits; AID 2546;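 note: Gal4-VP16 expression switched on by copper sulfate through the metallothionein promoter; potency is the fitted concentration of half-maximal effect; % is set by controls: 0 for no effect and ±100 for the full control effect; nearly all actives have a fitted effect of over 50% in size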
RORgamma inh – inhibitors of mouse ROR gamma transcriptional activity. P51450. Drosophila S2 Gal4-RORgamma UAS-luciferase reporter, 20 h. Potency, µM (doses to about 53.6 µM), without a hit: at the top dose activity change, negative = inhibition, actives largely listed as inhibitors. 310,000 compounds, 5.4% hits; note: potency is the fitted concentration of half-maximal effect; % is set by controls: 0 for no effect and ±100 for the full control effect; nearly all actives have a fitted effect of over 60% in size
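Drosophila S2 cells stably expressing Gal4-DBD/mouse RORγ fusion under metallothionein promoter plus UAS-luciferase; compound 1 h, then 700 uM CuSO4 induction for 20 h at ambient temperature; inhibition read as reduced luminescence.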
Giardia kill – Giardia lamblia killing; Giardia lamblia trophozoite viability; activity change, % at 7.66 µM, hits read low; 340,000 compounds, 0.15% hits; in the data active = activity change below about -80%; inconclusive = between about -30% and that limit;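 note: parasites exposed to compound for two days anaerobically before the ATP read; % is set by controls: 0 for no effect and ±100 for the full control effect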
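Compounds were tested on trophozoites seeded at 100 cells/well and held 48 hrs at 37 deg C anaerobically. An ATP-based luminescent kit measured the remaining live cells.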
a7 integrin act – activators of alpha7 integrin expression for muscular dystrophy | alpha7betagal myoblasts, beta-gal FDG fluorescence, 48 h | Potency, µM (series often up to 38.3 µM), without a hit: at the highest dose activation, usual class: activators | 350,000 compounds, 0.064% hits;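 note: potency is the fitted concentration of half-maximal effect; 100% = response of the positive control SU9516; nearly all actives have a fitted effect of over 60% in size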
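alpha7betagal+/- myoblasts (passage 13, 250/well) treated 48 h at 37C with compounds at 1:260 dilution of DMSO stock. Lysed, then beta-galactosidase activity read as FDG fluorescence (ex 480/em 540) after 30 min, with pre-read for autofluorescence.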
* marks the source's active call; other numbers are inactive results; ? = inconclusive; . = not tested or not shown; [ ] = remark or other dose. This is one part of a sample in which hits are shown more often than they occur. Unless noted, calls come from the whole dose curve; as a rule, active = well fitted curve in the direction sought with a large enough effect; inconclusive = small, poorly fitted or top-dose-only effect, or another doubt; inactive = no such curve, though single readings can be large; an effect the other way counts as inactive or inconclusive.

SMILES | ERG-DNA inh | VP16 counter | RORgamma inh | Giardia kill | a7 integrin act
OCC1OC(n2cnc3c(Cl)nc(Cl)nc32)C(O)C1O (centres undefined) | . | -4% | 13µM* | . | .
C=C1C(=O)[C@@]23[C@H](O)C[C@@H]4C(C)(C)CC[C@H](O)[C@]4(C)[C@@H]2C[C@H](O)[C@@H]1[C@H]3O | -8% | 3.2µM* | 2.5µM* | -8 | 0%
O=C(N/N=C/c1ccco1)c1cc([N+](=O)[O-])cc([N+](=O)[O-])c1 | 13% | 10µM* | 5.6µM* | -3 | -11%
CCCCCC(=O)NNC1=NCC(Cc2cccc(Cl)c2)S1 (centres undefined) | 7% | 5µM* | 0.79µM* | 13 | -11%
CC1CN(C(=S)NC(=O)c2ccccc2)CC(C)O1 (centres undefined) | -5% | 3.2µM* | 3.5µM* | -9 | 0%
Cc1ccc(C(=O)NC(=S)NCC2CCCO2)cc1Br (centres undefined) | 14% | ? | 5µM* | 13 | -5%
O=C(NNC(=S)NC(=O)c1ccc(Br)cc1)c1cccc([N+](=O)[O-])c1 | -1% | ? | 14µM* | 33 | -13%
COc1ccccc1C(=O)N/C(=C/c1ccco1)C(=O)Nc1cccc(C(=O)O)c1 | 25% | 4% | 8% | 6 | -18%
S=C(NN=C(C1CC1)C1CC1)Nc1ccccc1 | -4% | 18µM* | 11µM* | -2 | -6%
CCCNC(=S)Nc1ccc(CC(=O)OC)cc1 | 13% | 7% | -40% | 0 | -20%
COc1ccc(Sc2nnc(Cc3ccccc3)c3ccccc23)cc1 | -2% | 6% | -39% | 3 | -50%
Cc1nnc(NC(=O)C2CCN(S(=O)(=O)c3ccc(F)c(F)c3)CC2)o1 | -1% | . | . | 9 | 33%
Cc1sc2ncn(CC(=O)Nc3ccc(C(C)C)cc3)c(=O)c2c1S(=O)(=O)N1CCN(c2ncccn2)CC1 | -2% | . | . | . | .
CCOC(=O)c1cccc(NC(=O)c2cc(C)nc3c2c(C)nn3-c2ccc(C)cc2)c1 | -1% | . | . | . | .
COC(=O)NC(c1ccccc1)C(C#N)C(=O)OC (centres undefined) | . | -3%[10 µM] | -16%[10 µM] | . | .
CC(C)C(=O)Nc1ccccc1-c1nc2ccccc2[nH]c1=O | -2% | . | . | -1 | ?
O=C(CSc1nc2ccccc2[nH]1)c1ccc(Cl)s1 | -1% | ? | 29% | 0 | 4%
COc1ccc(CNC(=S)Nc2cccc(Cl)c2)cc1 | 11% | . | . | 34 | -15%
Cc1ccc(O)c(/C=N/NC(=O)C2=NNC(c3ccccc3)(c3ccccc3)C2)c1 | . | 2.8µM* | 1.4µM* | . | .
CCNC(=S)N/N=C(\C)c1ccc2c(c1)OCCO2 | -3% | 7.1µM* | 2.8µM* | 22 | -21%
Cc1ccc(CN(C(=O)COc2ccc(Cl)c(C)c2)C2CCS(=O)(=O)C2)o1 (centres undefined) | -3% | . | . | . | .
CC(=O)Nc1ccc(NC(=O)CC(NC(=O)c2ccccc2)c2ccccc2)cc1 (centres undefined) | 11% | -19% | -17% | -1 | -1%
CC1CCCC/C1=N\NC(=S)NCCc1ccccc1 (centres undefined) | 2% | 1.8µM* | 0.35µM* | 12 | -18%
CNC(=O)/C(C#N)=C/c1cccc(Oc2ccccc2)c1 | -1% | -5% | -17% | -18 | -15%
CCC(=O)N1CCN(c2ccc(Cl)cc2NC(=O)c2cccc([N+](=O)[O-])c2)CC1 | 0% | -3% | -15% | -11 | 0%
SMILES | ERG-DNA inh | VP16 counter | RORgamma inh | Giardia kill | a7 integrin act
O=C1CSc2ccc(C(=O)Nc3cccc(S(=O)(=O)Nc4ccc(Br)cc4)c3)cc2N1 | 9% | 10µM* | 16µM* | ? | -8%
O=C(Cc1ccc(Cl)cc1)Nc1cccc(S(=O)(=O)N2CCCCC2)c1 | 4% | . | . | 2 | -16%
CCOC(=O)c1c(-c2ccc(C)o2)csc1NC(=S)NC(=O)N(C)C | -2% | 2.2µM* | 0.79µM* | -1 | -46%
O=C(/C=C/c1ccccc1)CC(=O)c1ccccc1O | 11% | 11µM* | ? | -23 | -68%
S=C1NC[C@H](Cc2ccccc2)N1CC1CCN(CCCC2CCCC2)CC1 | -7% | . | . | 6 | -3%
COc1cc(-c2nc(Cn3nnc(C(=O)Nc4ccccc4)c3C)c(C)o2)cc(OC)c1OC | 1% | . | . | . | .
CCN(CC)CCn1c(=S)[nH]c2cc(C(=O)NCc3ccccc3Cl)ccc2c1=O | -3% | -4% | -14% | 26 | -24%
CN(Cc1ccccc1)C(=O)C1CCC(CNS(=O)(=O)c2ccc3c(c2)CCCC(=O)N3)CC1 (centres undefined) | -1% | . | . | . | .
Cc1nnc(NC(=O)c2ccccc2NC(=O)c2ccccc2)s1 | 4% | -17% | 18µM* | 10 | 9%
Cc1cc(C)c(C(=O)CN2C(=O)C(=O)N(C3CCCC3)C2=O)cc1C | 1% | . | . | 6 | 9%
NS(=O)(=O)c1ccc(CNc2ncnc3sccc23)cc1 | -5% | 3% | -3% | -5 | -24%
COc1cc(C(=S)N2CCC(C)CC2)ccc1O | -4% | ? | -17% | 9 | -21%
Cc1cc(N/N=C/c2ccc(F)cc2)nc(NCc2ccccc2)n1 | 0% | ? | 11µM* | -15 | -23%
CCC1CCC/C1=N\NC(=O)c1ccoc1C (centres undefined) | -11% | 30% | -12% | -12 | -6%
Cc1cccc(C)c1NC(=S)NN(Cc1ccccc1)c1ccccc1 | 11% | ? | 5µM* | 12 | 11%
Cn1ncc2cc(NC(=S)NC(=O)c3ccccc3)ccc21 | -14% | ? | 10µM* | -9 | -3%
CCCOc1ccc(CSCCNC(=S)Nc2ccccc2)cc1 | -8% | ? | 2.8µM* | 6 | -48%
CC[C@@H]1OC(=O)[C@H](C)[C@H](O[C@@H]2C[C@](C)(OC)[C@H](O)[C@H](C)O2)[C@H](C)[C@H](O[C@@H]2O[C@@H](C)C[C@@H](N(C)C)[C@@H]2O)[C@](C)(O)C[C@H](C)C(=NOCOCCOC)[C@H](C)[C@H](O)[C@]1(C)O | . | ? | 19%[2.98 µM] | . | .
Cc1cc(C)cc(NS(=O)(=O)c2ccc(NC(=S)NC(=O)c3cccs3)cc2)c1 | -7% | 1µM* | 0.79µM* | -12 | -27%
COCCN(Cc1nc(-c2ccc(-c3ccccc3)cc2)oc1C)C(C)C | 4% | ? | 11µM* | -13 | 0%
[O-][n+]1onc2c1CCC(=N/O)/C2=N\Nc1ccccc1 | . | -27% | ? | . | .
CC(C)CC(=O)NC(=S)Nc1ccc(N2CCOCC2)cc1 | -1% | ? | 28µM* | -17 | -3%
S=c1[nH]nc(COc2ccccc2)n1/N=C/c1cccc(Br)c1 | -6% | -21% | -42% | 5 | -23%

Screening results: PubChem, National Center for Advancing Translational Sciences (NCATS)
